According to the supplement of paper PMC6555819:

Each sequence was assayed on PPARg:RXRa (NR concentration 180 nM, RXRa partner concentration 90 nM) (assay: PBM binding z-score (relative to random genomic background probes); higher = stronger binding; sequences stand for … in GC…GCGATTGACAGCGTAGAATGAAGG).
How it was run: (§1)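 Scanned fluorescence from custom Agilent 4×180K protein-binding microarrays was regression-normalized. Binding z-scores use random background probes as reference. Ligand-free nuclear receptor dimers were incubated on the arrays for 1 h and detected with antibodies against each partner (one per run).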

Row | Sequence | PBM binding z-score
1 | CGAACTAGGTCACTGACAGGACAGTGAATAGTAA | 7.95
2 | CATACAGGGTCAGCTAGGCCCGAGTAGGGACGGC | 2.95
3 | AGAATGAGGTTACCAAAGCTCAGGGAAACGCTTG | 2.2
4 | ATCTCTAGGTAAAGTTCAGTGACAGATCGATAGA | 3.41
5 | TCGGGTAGGTTACCAATGGGGCATTCAGCTTTCT | 0.0871
6 | TAGCCTAGGTCATTCAGGGGCCAGTAGAGAAAGC | 1.7
7 | ATCGAAAGGTCTTGAGGTGAGTATACAGAAAGGC | 1.15
8 | AGGATGAGGTTAAGATCAGGGAAACAGAATACAT | 1.63
9 | CCTCGGAGGACAACAGGAGGGCAGAGCTGCCAGA | -0.101
10 | TCTGCTAGCTCAGTTGGTCAGCTAACGAGCTGCC | -1.22
11 | TCTAGTTGGTCAGAGGTCACACACTCGAAATGCG | 9.31
12 | GCATATAAGTAATACAAGGTGAAAGTCCGATTGT | 0.911
13 | TTAGCAAGGTGAAAGGTCGTTGATGCACGCCTTG | 8.3
14 | AGCCAAAGTTCAGGACGAGGTAACGTAAAGCACG | 3.24
15 | AGAACGAGGGCATGCTGAGTTGATAGCAGAGTAG | 0.939
16 | ACTATTAATTGAGACGAGGGCAACCGATAGGTTG | 0.7
17 | CTCGAATGGTCGGTTGAGGTGAGTATACGGATAA | -0.0607
18 | GCGACTGGGGCAAAGCAGGTTACCATAAGGTTGG | 1.19

The sequences below were run on PPARg:RXRa 270nM:90nM, anti-RXR (NR concentration 270 nM, RXRa partner concentration 90 nM) in the same assay as above.
How it was run: as §1

Row | Sequence | PBM binding z-score
19 | TCATATAGGCAAAAGGTGAAAGTCGGTGTGGTAA | 6.76
20 | ATATGTAGGTTAGCTGGGGTCATTCAGACTAGGC | 5.12
21 | GCAACGAGGGCAAAGTTGATAGCATCTGTCGACG | 6.03
22 | CCTTACGGGTCGCTCCAGGTTATAGCATCGGAGT | 0.211
23 | ATGTCTAGGTAAGACTCAGTTCAGTGAAGAACGC | 0.15
24 | GATTCAGGGTCAAGGCCAGAGTACGCGTATTGAT | 6.72
25 | CGTCAAAGCTCAAGGTAACGTAACAGAAAGCAGC | -0.193
26 | CCTATTAGTTGACCACAAGGGCAACCGAAGCTCG | 0.203
27 | ATATGTAGCTTAGCTGGGGTCATTCAGACTAGGC | 2.3
28 | CTACCAAGGTGAACAAGCTCGTTGATTACTATTC | 0.345
29 | CTCGAAAGGTCGTGCTCAGGTGACTATACCAAAC | 3.95
30 | CGAACTAGGTCAAGAACAGTGAATCTCCGCACGC | 6.17
31 | ACTATTAGGTGACTTAGGGCAACCGATACGACGC | 1.34
32 | TAGCCTAGGTCAAGGGCCAGTATACCACGCGAAC | 4.61
33 | ACTTACGGGTCAACGAGGTTATTGCACGCGTATA | 5.22
34 | CGTCAAAGTTCAAGGTAACGTTACAGAAAGCAGC | 5.04
35 | CAATCTAGGTCACCGGAAGGTCAAAGTCCGCATG | 7.96
36 | CCGAGTGGGGCAAAGGTTACCATACTCAGTACGA | 9.62
37 | AATAGAGGGTCACTAGGCCAGAGTAGGTACGAAT | 5.59
38 | ACCTCTAGGTAACCAAGTTCAGTGAATGCCGAAC | 0.581

Row | Sequence | PBM binding z-score
39 | CGTCAAAGTTCAAGGTAACGTGACAGAAAGCAGC | 4.9
40 | TCTCGGAGGACACGAAGGTCAGAGCTTTCCAGAG | 1.45
41 | CGAACTAGGTCACTGACAGGACAGTGAATAGTAA | 6.65
42 | CATACAGGGTCAGCTAGGCCCGAGTAGGGACGGC | 2.99
43 | AGAATGAGGTTACCAAAGCTCAGGGAAACGCTTG | 2.57
44 | ATCTCTAGGTAAAGTTCAGTGACAGATCGATAGA | 4.29
45 | TCGGGTAGGTTACCAATGGGGCATTCAGCTTTCT | 1.31
46 | TAGCCTAGGTCATTCAGGGGCCAGTAGAGAAAGC | 2.31
47 | ATCGAAAGGTCTTGAGGTGAGTATACAGAAAGGC | 0.897
48 | AGGATGAGGTTAAGATCAGGGAAACAGAATACAT | 1.38
49 | CCTCGGAGGACAACAGGAGGGCAGAGCTGCCAGA | -1.25
50 | TCTGCTAGCTCAGTTGGTCAGCTAACGAGCTGCC | 0.0147
51 | TCTAGTTGGTCAGAGGTCACACACTCGAAATGCG | 8.56
52 | GCATATAAGTAATACAAGGTGAAAGTCCGATTGT | 0.715
53 | TTAGCAAGGTGAAAGGTCGTTGATGCACGCCTTG | 7.95
54 | AGCCAAAGTTCAGGACGAGGTAACGTAAAGCACG | 3.54
55 | AGAACGAGGGCATGCTGAGTTGATAGCAGAGTAG | 0.666
56 | ACTATTAATTGAGACGAGGGCAACCGATAGGTTG | 0.479
57 | CTCGAATGGTCGGTTGAGGTGAGTATACGGATAA | -0.192
58 | GCGACTGGGGCAAAGCAGGTTACCATAAGGTTGG | 1.12

Each sequence was assayed on PPARg:RXRa 30nM:10nM, anti-RXR (NR concentration 30 nM, RXRa partner concentration 10 nM) in the same assay as above.
How it was run: as §1

Row | Sequence | PBM binding z-score
59 | TCATATAGGCAAAAGGTGAAAGTCGGTGTGGTAA | 6.88
60 | ATATGTAGGTTAGCTGGGGTCATTCAGACTAGGC | 2.67
61 | GCAACGAGGGCAAAGTTGATAGCATCTGTCGACG | 4.83
62 | CCTTACGGGTCGCTCCAGGTTATAGCATCGGAGT | -0.551
63 | ATGTCTAGGTAAGACTCAGTTCAGTGAAGAACGC | -0.029
64 | GATTCAGGGTCAAGGCCAGAGTACGCGTATTGAT | 3.1
65 | CGTCAAAGCTCAAGGTAACGTAACAGAAAGCAGC | 0.0179
66 | CCTATTAGTTGACCACAAGGGCAACCGAAGCTCG | 0.1
67 | ATATGTAGCTTAGCTGGGGTCATTCAGACTAGGC | 0.587
68 | CTACCAAGGTGAACAAGCTCGTTGATTACTATTC | -0.0799
69 | CTCGAAAGGTCGTGCTCAGGTGACTATACCAAAC | 1.46
70 | CGAACTAGGTCAAGAACAGTGAATCTCCGCACGC | 2.93
71 | ACTATTAGGTGACTTAGGGCAACCGATACGACGC | 0.448
72 | TAGCCTAGGTCAAGGGCCAGTATACCACGCGAAC | 1.8
73 | ACTTACGGGTCAACGAGGTTATTGCACGCGTATA | 1.88
74 | CGTCAAAGTTCAAGGTAACGTTACAGAAAGCAGC | 2.28
75 | CAATCTAGGTCACCGGAAGGTCAAAGTCCGCATG | 6.12
76 | CCGAGTGGGGCAAAGGTTACCATACTCAGTACGA | 8.52
77 | AATAGAGGGTCACTAGGCCAGAGTAGGTACGAAT | 2.33
78 | ACCTCTAGGTAACCAAGTTCAGTGAATGCCGAAC | -0.247

Row | Sequence | PBM binding z-score
79 | CGTCAAAGTTCAAGGTAACGTGACAGAAAGCAGC | 2.23
80 | TCTCGGAGGACACGAAGGTCAGAGCTTTCCAGAG | 2.1
81 | CGAACTAGGTCACTGACAGGACAGTGAATAGTAA | 3.86
82 | CATACAGGGTCAGCTAGGCCCGAGTAGGGACGGC | 0.725
83 | AGAATGAGGTTACCAAAGCTCAGGGAAACGCTTG | 0.532
84 | ATCTCTAGGTAAAGTTCAGTGACAGATCGATAGA | 2.51
85 | TCGGGTAGGTTACCAATGGGGCATTCAGCTTTCT | 1.96
86 | TAGCCTAGGTCATTCAGGGGCCAGTAGAGAAAGC | 0.562
87 | ATCGAAAGGTCTTGAGGTGAGTATACAGAAAGGC | 0.286
88 | AGGATGAGGTTAAGATCAGGGAAACAGAATACAT | 0.783
89 | CCTCGGAGGACAACAGGAGGGCAGAGCTGCCAGA | -1.32
90 | TCTGCTAGCTCAGTTGGTCAGCTAACGAGCTGCC | 0.674
91 | TCTAGTTGGTCAGAGGTCACACACTCGAAATGCG | 7.99
92 | GCATATAAGTAATACAAGGTGAAAGTCCGATTGT | 0.283
93 | TTAGCAAGGTGAAAGGTCGTTGATGCACGCCTTG | 8.33
94 | AGCCAAAGTTCAGGACGAGGTAACGTAAAGCACG | 0.828
95 | AGAACGAGGGCATGCTGAGTTGATAGCAGAGTAG | 0.00172
96 | ACTATTAATTGAGACGAGGGCAACCGATAGGTTG | 0.271
97 | CTCGAATGGTCGGTTGAGGTGAGTATACGGATAA | -0.213
98 | GCGACTGGGGCAAAGCAGGTTACCATAAGGTTGG | -0.898
